Pol beta inh – qHTS Assay for Inhibitors of DNA Polymerase Beta | Pol beta primer extension/strand displacement, fluorescence kinetic | Potency, µM (top dose mostly 114 µM), actives largely listed as inhibitors | 340,000 tested, 1.3% active | AID 485314, 2010
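10 nM enzyme + cpd, 15 min RT; start with substrate 50 nM final; read 0 min and after 10 min RT. Corrected, normalized data; 4-parameter Hill curve fit.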
Pol eta inh – qHTS for Inhibitors of Polymerase Eta. DNA polymerase eta (Homo sapiens), Q9Y253. recombinant Pol eta, fluorescent DNA replication assay. Potency, µM (top dose mostly 114 µM), usual class: inhibitors. 390,000 tested, 1.2% active
Target sequence (Q9Y253 whole entry, looked up): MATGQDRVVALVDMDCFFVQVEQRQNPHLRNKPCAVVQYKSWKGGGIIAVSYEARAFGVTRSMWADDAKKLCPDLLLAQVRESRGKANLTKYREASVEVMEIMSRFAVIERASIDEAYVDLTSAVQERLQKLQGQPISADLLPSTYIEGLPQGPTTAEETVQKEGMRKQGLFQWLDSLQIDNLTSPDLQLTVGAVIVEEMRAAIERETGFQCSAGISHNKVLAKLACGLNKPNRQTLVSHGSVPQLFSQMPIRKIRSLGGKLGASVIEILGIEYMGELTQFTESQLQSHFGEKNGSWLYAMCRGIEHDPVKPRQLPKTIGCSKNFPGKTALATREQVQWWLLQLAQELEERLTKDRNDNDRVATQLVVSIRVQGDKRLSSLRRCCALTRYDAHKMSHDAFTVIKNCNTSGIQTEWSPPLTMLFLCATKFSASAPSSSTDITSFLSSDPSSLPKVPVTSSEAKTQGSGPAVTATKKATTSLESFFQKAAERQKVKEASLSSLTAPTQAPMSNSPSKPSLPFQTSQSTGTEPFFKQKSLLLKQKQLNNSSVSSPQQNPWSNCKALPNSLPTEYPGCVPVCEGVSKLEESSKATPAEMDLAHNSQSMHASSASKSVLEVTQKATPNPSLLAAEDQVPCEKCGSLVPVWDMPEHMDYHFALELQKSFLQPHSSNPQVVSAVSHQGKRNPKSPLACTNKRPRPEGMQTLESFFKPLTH
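Pol eta at 10 nM preincubated with compounds 15 min at room temperature; reaction started with fluorescent substrate (50 nM final) and read kinetically at 0 and 10 min.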
KAT2A inh – qHTS Assay for Inhibitors of GCN5L2; Histone acetyltransferase KAT2A (Homo sapiens), Q92830; GCN5L2 HAT assay, ThioGlo1 CoA-SH fluorescence; Potency, µM (doses to about 58.9 µM), hits mostly inhibitors; 390,000 tested, 0.21% active; AID 504327, 2011
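Titration-based screen in which CoA formation is detected via maleimide probe ThioGlo1 (50uM) turning fluorescent on thiol reaction; substrates H3(1-25) 75uM and acetyl-CoA 70uM, GCN5L2 20nM, 20 min incubation at room temperature.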
GLS inhibitor – qHTS for Inhibitors of Glutaminase (GLS); 410,000 tested, 0.21% active; AID 624170, 2012; GLS enzymatic activity, qHTS titration; Glutaminase kidney isoform, mitochondrial (Homo sapiens), O94925; Potency, µM (titrated, usually from 45.5 µM), hits mostly inhibitors
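Read-out is an Amplex red fluorescence increase coupled through glutamate oxidase and HRP, measured before and after 30 min room-temperature incubation. hKGA is in 45 mM KH2PO4 (pH 8.2) with 0.02% Tween-20; glutamine added as 1mM solution.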
POLK inh – qHTS for Inhibitors of Polymerase Kappa | DNA polymerase kappa (Homo sapiens), Q9UBT6 | purified Pol kappa, fluorescent DNA synthesis assay, 10 min | Potency, µM (highest dose often 107 µM), most hits filed as inhibitors | 400,000 tested, 0.53% active
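Readout: fluorescence, taken kinetically at 0 and 10 min. Conditions: 10 nM Pol kappa, 15 min RT compound preincubation, 50 nM substrate final. Controls: enzyme-free buffer wells.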
POLI inh – qHTS for Inhibitors of Polymerase Iota; AID 588590, 2011; 390,000 tested, 1% active; Potency, µM (doses to about 115 µM), actives largely listed as inhibitors; Pol iota fluorescent replication assay, 10 min
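Fluorescent replication assay read twice, at 0 min and 10 min after adding 50 nM (final) substrate. Enzyme (10 nM) and compounds were first incubated 15 min at room temperature; enzyme-free buffer wells were negative controls.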
Large screens that a line does not name were inactive. This is a sample that favours compounds with a hit; in the whole collection about 2.4% have one here. Calls follow the shape of the dose curve; as a rule, active = well fitted inhibition curve with a large enough effect; inconclusive = small, poorly fitted or top-dose-only effect, or another doubt; inactive = no such curve, though single readings can be large or run the other way.

Cc1ccc(Cn2cccc2/C=C2/C(=N)N3C=CSC3=NC2=O)cc1	Pol eta inh 71µM, POLI inh inconclusive
Cc1ccc2nc(NC(=O)CSc3nccn3Cc3ccc(F)cc3)sc2c1	none
COC/C=C/C1=CC2=CC(=O)C(C)(OC(=O)c3cnc4ccccc4n3)C(=O)C2=CN1CC(C)C (stereo not given)	Pol eta inh 25µM, POLK inh inconclusive, POLI inh inconclusive (no result: Pol beta inh, KAT2A inh)
COC(=O)c1ccc2c(c1O)C(=O)c1ccccc1C2=O	POLI inh inconclusive
CCn1c(SCC(=O)N2c3ccccc3Sc3ccccc32)nnc1-c1ccco1	Pol beta inh 44.7µM
O=C(c1cnc(N2CCOCC2)c2ccccc12)N1CCN(c2ccccc2F)CC1	none
O=C(COc1ncnc2scc(-c3ccc(F)cc3)c12)NCc1ccco1	Pol eta inh inconclusive
Cc1cccc(C(=O)NNC(=O)c2cc3cc4ccccc4nc3s2)c1	Pol eta inh inconclusive
CC(=C1SC(=S)NC1=O)c1ccccc1	POLI inh 89µM (no result: Pol beta inh, KAT2A inh)
Cc1cccc2c(=O)[nH]c3c(-c4nc(-c5ccc(Cl)cc5)cs4)c(O)cn3c12	POLI inh inconclusive (no result: Pol beta inh, Pol eta inh, KAT2A inh, GLS inhibitor)
Cc1cc(N2CCCCC2)nc2ccccc12	none
COCCCn1c(=O)c2sccc2n2c(CCCC(=O)Nc3ccc(F)c(F)c3)nnc12	none
Cc1ccc(-c2cc(C(=O)Nc3nccs3)c3ccccc3n2)o1	Pol beta inh 25µM, Pol eta inh inconclusive, KAT2A inh inconclusive, POLI inh inconclusive
N[C@@]1(C(=O)O)CO[C@H]2[C@H](C(=O)O)[C@H]21	none (no result: Pol beta inh, Pol eta inh, GLS inhibitor, POLI inh)
O=C(COC(=O)c1ccc([N+](=O)[O-])o1)NC1CCCC1	Pol eta inh inconclusive, POLI inh 79.4µM (no result: Pol beta inh)
COc1cc(-c2noc(-c3ccc(NCc4cccnc4)c([N+](=O)[O-])c3)n2)cc(OC)c1OC	Pol beta inh 44.7µM
Cn1c2ccccc2n2c(=O)cc(-c3ccccc3)c(C#N)c12	Pol beta inh 45µM
CCOc1ccccc1NC(=O)c1cc(=O)c2ccc(C)cc2o1	none
Cc1c(NC(=O)c2cc([N+](=O)[O-])ccc2N2CCOCC2)cccc1-c1nc2ccccc2o1	POLI inh 22µM
COC(=O)CSC1=C(C#N)C(=O)NC(c2ccccc2)S1 (stereo not given)	KAT2A inh 35µM
CC(C(=O)O)c1ccc(/C=C2\CCCCC2=O)cc1 (stereo not given)	none (no result: Pol beta inh, Pol eta inh, KAT2A inh, POLK inh, POLI inh)
CC(C)C[C@H](NC(=O)[C@@H]1Cc2c([nH]c3ccccc23)C2c3ccccc3C(=O)N21)C(=O)N1CCC[C@@H]1C(=O)O (stereo not given in full)	GLS inhibitor 13µM
CCOC(=O)C1=C(C)NC(=O)NC1c1ccc(C)o1 (stereo not given)	Pol eta inh inconclusive, GLS inhibitor inconclusive, POLK inh inconclusive, POLI inh 56.2µM
CC12CCC(C/C1=N\N=C1\NC(=O)/C(=C\c3ccc(Cl)cc3)S1)C2(C)C (stereo not given)	Pol eta inh 50µM
O=C(/C=C/Nc1ccc(S(=O)(=O)Nc2cnc3ccccc3n2)cc1)c1ccccc1	none
COc1ccccc1Nc1nn2c(=O)c3ccc(C(=O)NCCc4ccccc4)cc3nc2s1	Pol beta inh inconclusive, Pol eta inh 79.4µM
CCN1/C(=C/C=C/c2oc3ccc4ccccc4c3[n+]2CC)Oc2ccc3ccccc3c21	Pol beta inh 6.3µM, Pol eta inh 32µM, POLK inh 45µM, POLI inh 79µM
COc1ccc(OC)c(NC(=O)[C@H](CSCc2ccccc2)N2Cc3ccccc3C2=O)c1	none
O=C(/C=C/c1ccc(Br)o1)NCc1ccccc1	Pol beta inh 0.71µM, POLK inh inconclusive, POLI inh inconclusive
CN(CC(=O)NC(=O)NCc1ccccc1)CC(=O)Nc1ccc(Cl)c(C(F)(F)F)c1	POLI inh 89µM (no result: Pol beta inh)
C#CCOCCOCCOCCNc1nc(N2CCN(C(=O)Cn3cc(CCCCN)nn3)CC2)nc(N2CCN(C(=O)[C@H](C)n3cc(CCC(=O)O)nn3)CC2)n1	none (no result: Pol beta inh, KAT2A inh)
COc1ccc(OC)c(CCNC(=O)c2nc(-c3ccc(Cl)cc3)n3c2CCCCC3)c1	none
COc1cc(C2NC(=O)NC(c3ccccc3)=C2C(C)=O)cc(Cl)c1OCC(=O)O (stereo not given)	Pol eta inh 28µM
Cc1cccc(CS(=O)(=O)CC2Nc3ccc(C(=O)NCc4ccccc4)cc3NC2=O)c1 (stereo not given)	Pol beta inh inconclusive, Pol eta inh inconclusive, GLS inhibitor 10µM, POLI inh inconclusive
COc1ccc(-c2cc3ccc(O)cc3oc2=O)cc1	KAT2A inh 31.6µM
CCN(CC)S(=O)(=O)c1cc(NC(=O)c2ccc3c(c2)NC(=O)C(C)S3)ccc1C (stereo not given)	Pol eta inh 56µM (no result: Pol beta inh)
O=C(O)c1ccccc1-c1c2cc(Br)c(=O)c(Br)c-2oc2c(Br)c(O)c(Br)cc12	KAT2A inh 22.4µM, POLK inh 10µM (no result: Pol beta inh, Pol eta inh, POLI inh)
O=C(COc1ccccc1/C=C\c1nc(O)c([N+](=O)[O-])c(=O)[nH]1)Nc1ccccc1	Pol eta inh 28µM, GLS inhibitor inconclusive, POLI inh inconclusive
O=C(CSc1nc2cc(Cl)ccc2s1)NC(=O)NCc1ccco1	Pol beta inh 45µM, Pol eta inh 35µM, POLK inh inconclusive
Nc1nonc1-c1nc2ccccc2n1CC(=O)N/N=C/c1ccc(-c2ccccc2C(=O)O)o1	Pol beta inh 16µM, Pol eta inh 32µM, POLK inh inconclusive, POLI inh inconclusive
CC(Oc1ccccc1)C(=O)N[C@@H]1C(=O)N2C(C(=O)OCC3CCCCC3)C(C)(C)S[C@H]12 (stereo not given in full)	none (no result: Pol beta inh, Pol eta inh, KAT2A inh, GLS inhibitor)
COc1cccc(NC(=O)Cn2c(=O)n(CCc3cccc(C)c3)c(=O)c3ccccc32)c1	POLI inh 89.1µM
COc1ccc(OC)c(S(=O)(=O)Nc2ccccc2C)c1	none
CCOCCCn1c(=N)c(C(=O)NC2CCCC2)cc2c(=O)n3cccc(C)c3nc21	none
COc1ccccc1CCNC(=O)Cn1ccc2cc(S(=O)(=O)N3CCCC3)ccc21	none
O=S(c1ccccc1O)S(=O)c1ccccc1O (stereo not given)	Pol eta inh 22µM, POLK inh inconclusive, POLI inh 13µM (no result: Pol beta inh, KAT2A inh)
